A short description of experiment [1]: qHTS assay to identify small molecule agonists of the vitamin D receptor (VDR) signaling pathway - cell viability counter screen (AID 743224). Also: series mostly up to about 63 µM; nearly all actives have a fitted effect of over 50% in size. The method, boiled down: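 Counter screen run in the same wells as the VDR-bla reporter assay: CellTiter-Glo luminescence, 30 min at room temperature, after 16 h compound treatment at 37C of cells pre-plated for 4 h.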

Experiment [2] is described as follows: qHTS assay to identify small molecule antagonists of the vitamin D receptor (VDR) signaling pathway - cell viability counter screen (AID 743225). Also: nearly all actives have a fitted effect of over 50% in size. Summed up:
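Cytotoxicity toward the VDR-bla HEK 293T line was scored by ATP-based CellTiter-Glo luminescence, read in the wells already used for the beta-lactamase readout after 16 h compound treatment under 3 nM 1-alpha,25-dihydroxyvitamin D3 stimulation.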
A general note: In qHTS, concentration-response curves come from the screen itself.

Experiment [3] in a line: qHTS assay to identify small molecule agonists of the NFkB signaling pathway - cell viability counter screen (AID 1159515; calls by dose curve; also: series mostly up to about 61 µM; nearly all actives have a fitted effect of over 55% in size). Summed up:
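Read by CellTiter-Glo luminescence (30 min, room temperature) in the wells also used for the beta-lactamase FRET read. ME-180 NFkB-bla cells at 2,000 per well were plated overnight, then exposed to compound for 5 hr at 37 C.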

A short description of experiment [4]: qHTS assay to identify small molecule agonists of the endoplasmic reticulum stress response signaling pathway (AID 1159516; active = well fitted activation curve with a large enough effect in the signal ratio in the repeat runs, not every such curve was filed as active; the % refers to the signal ratio). Summed up: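 Ratiometric FRET readout (405 nm excitation; 460 and 530 nm emission) of a beta-lactamase gene driven by the ER stress response element, after 2 hr substrate loading. HeLa ESRE-bla cells were seeded overnight and treated with compounds for only 5 hr at 37 C.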

A short description of experiment [5]: qHTS assay to identify small molecule agonists of the endoplasmic reticulum stress response signaling pathway - cell viability counter screen (AID 1159517; calls by dose curve; also: series mostly up to about 61 µM; nearly all actives have a fitted effect of over 50% in size). The method, boiled down:
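Cytotoxicity of test compounds toward ESRE-bla HeLa cells was assessed after 5 hr exposure. The luminescent CellTiter-Glo signal was measured 30 min after reagent addition.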

Experiment [6] in a line: qHTS assay to identify small molecule antagonists of the retinoid-related orphan receptor gamma (ROR-gamma) signaling pathway - cell viability counter screen (AID 1159520). Also: nearly all actives have a fitted effect of over 50% in size. Summed up:
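Tet-on ROR gamma CHO cells (1,000/well) were plated 4 hr, given compounds in DMSO for 2 hr at 37 C, then induced with 1 uM final doxycycline for 16 hr. Viability was read as ATP by CellTiter-Glo luminescence after 30 min.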

Experiment [7] has as its target Nuclear receptor ROR-gamma (Homo sapiens) (UniProt P51449). As to the kind of experiment: qHTS assay to identify small molecule antagonists of the retinoid-related orphan receptor gamma (ROR-gamma) signaling pathway (AID 1159521; also: nearly all actives have a fitted effect of over 50% in size; also: potency is read from the fitted curve at half-maximal effect). Summed up: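 Readout: ONE-Glo luciferase luminescence, 30 min at room temperature. System: Tet-on RORγ CHO, RORE-LUC. Sequence: compound 2 h, doxycycline 1 uM final, 16 h at 37 C.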

Experiment [8] is described as follows: qHTS assay to identify small molecule agonists of the AP-1 signaling pathway - cell viability counter screen (AID 1159525; calls by dose curve; also: nearly all actives have a fitted effect of over 55% in size). The method, boiled down:
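Each titration point was normalised to DMSO and tetra n-octyl ammonium bromide controls. The read was Cell Titer Glo luminescence after 30 min at RT, following 5 h compound exposure of ME-180 AP-1-bla cells at 37 °C.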

The nature of experiment [9]: qHTS assay to identify small molecule agonists of the AP-1 signaling pathway (AID 1159526; calls by dose curve).
Experiment [10] in a line: qHTS assay to identify small molecule agonists of the RXR signaling pathway - cell viability counter screen (AID 1159529). Also: nearly all actives have a fitted effect of over 50% in size. Also: potency is read from the fitted curve at half-maximal effect. The method, boiled down: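 Tox21 10K compounds were tested for cytotoxicity against GeneBLAzer RXR-alpha HEK 293T cells grown in 2% charcoal-stripped FBS. Exposure lasted 16 hr at 37 C, 5% CO2; viability read by CellTiter-Glo luminescence.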
Experiment [11] is described as follows: qHTS assay to identify small molecule antagonists of the retinoid acid receptor (RAR) signaling pathway - cell viability counter screen (AID 1159551). Also: nearly all actives have a fitted effect of over 35% in size. Also: potency is read from the fitted curve at half-maximal effect. Summed up:
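Cytotoxicity counter screen: ATP content quantified by CellTiter-Glo luminescence in C3RL4 cells treated 6 hr at 37 C with compound and retinol (1 uM final). Cells plated at 1,000/well and cultured overnight before dosing.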

Experiment [12] in a line: qHTS assay to identify small molecule antagonists of the retinoic acid receptor (RAR) signaling pathway (AID 1159552; also: nearly all actives have a fitted effect of over 50% in size). Summed up:
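Overnight-plated C3RL4 reporter cells get compound, then retinol to 1 uM final; plates sit 6 hr at 37 C, 5% CO2. A luciferase reagent is added and light output recorded after 30 min at room temperature.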

Experiment [13] is described as follows: qHTS assay to identify small molecule agonists of the retinoic acid receptor (RAR) signaling pathway (AID 1159553). The method, boiled down: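 Luminescence was measured 30 min after luciferase reagent addition at room temperature. Before that, C3RL4 reporter cells (1,000 per well, plated overnight) were treated with compound for 6 hr at 37 C and 5% CO2.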

Experiment [14] deals with Retinoic acid receptor RXR-alpha (Homo sapiens) (UniProt P19793). The experiment is described as follows: qHTS assay to identify small molecule agonists of the RXR signaling pathway (AID 1159527; calls by dose curve; also: nearly all actives have a fitted effect of over 35% in size; also: potency is read from the fitted curve at half-maximal effect). The method, boiled down:
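Reporter activation is measured as beta-lactamase activity via FRET substrate cleavage (emission 460/530 nm) in HEK 293T cells expressing an RXR-alpha-driven bla construct, following 16 hr compound exposure at 37 C.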

The nature of experiment [15]: qHTS assay to identify small molecule antagonists of the estrogen related receptor (ERR) signaling pathway - cell viability counter screen (AID 1224818).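 Also: series mostly up to about 46 µM; viability measured after 17.5 h of compound exposure.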 The method, boiled down:
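Cytotoxicity counter screen: fluorescence from CellTiter-Fluor, added after 17.5 h compound exposure at 37 C and read 30 min later. ERR cell line seeded at 2,000 cells/well, preincubated 6 h before dosing.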

Experiment [16] is described as follows: qHTS assay to identify small molecule antagonists of the estrogen related receptor signaling pathway with the pleiotropic PPARgamma coactivator (PGC) cell viability counter screen (AID 1224822; also: series mostly up to about 46 µM). The method, boiled down: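 Viability counter-screen read by fluorescence intensity after 30 min with CellTiter-Fluor at 37 C; PGC/ERR reporter cells were exposed to compounds for 17.5 h at 37 C following a 6 h preincubation.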

Several values for one entry are separate records, joined by “and”; a condition that tells them apart may be missing. Equal values may be shown once. Results filed as inconclusive are left out. The source holds several records for some structures; these can differ, active in one and inactive in another. Activity calls are given as the source filed them. Unless noted, calls follow the shape of the dose curve; as a rule, active = well fitted curve in the direction sought with a large enough effect in the repeat runs; inconclusive = weak or mixed curves; inactive = no such curve, though single readings can be large; an effect the other way counts as inactive or inconclusive.

Retinoic acid receptor RXR-alpha (Homo sapiens), sequence (P19793 whole entry, looked up): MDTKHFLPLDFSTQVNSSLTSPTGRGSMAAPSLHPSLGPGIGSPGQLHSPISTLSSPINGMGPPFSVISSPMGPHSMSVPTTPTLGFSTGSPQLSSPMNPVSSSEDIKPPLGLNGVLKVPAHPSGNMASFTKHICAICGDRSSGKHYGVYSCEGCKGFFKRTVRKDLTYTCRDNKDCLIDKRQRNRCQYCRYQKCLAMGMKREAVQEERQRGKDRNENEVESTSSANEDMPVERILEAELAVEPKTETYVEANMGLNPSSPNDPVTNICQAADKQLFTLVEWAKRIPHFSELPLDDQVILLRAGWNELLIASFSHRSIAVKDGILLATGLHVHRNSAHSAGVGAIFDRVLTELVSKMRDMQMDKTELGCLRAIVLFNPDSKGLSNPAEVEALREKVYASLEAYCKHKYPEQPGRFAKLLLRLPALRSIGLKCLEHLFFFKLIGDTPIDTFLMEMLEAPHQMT

With `NC(CO)(CO)CO`, the Potency entry in experiment [1], in [2], in experiment [3], in [4], in [5] and in experiment [6] was “inactive” in each case. The Potency result in [7], in [8], in experiment [9], in experiment [10], in experiment [11] and in [12] was “inactive” each time. Further, the Potency entry in experiment [13] was “inactive”.

On to `Cc1cn([C@H]2C=C[C@@H](CO)O2)c(=O)[nH]c1=O`, for which the Potency entry in experiment [1], in experiment [2], in [3], in experiment [4], in experiment [5] and in experiment [6] was “inactive” in each case. Also, the Potency result in [7], in experiment [8], in [9], in [10], in experiment [11] and in experiment [16] was “inactive” throughout. Also, the Potency result in experiment [14] was “inactive and 17.4 µM (active)”. Moreover, the call in experiment [15] was inactive.

Regarding `O=C1NS(=O)(=O)c2ccccc21`, the Potency entry in [1], in experiment [2], in experiment [3], in experiment [4], in [5] and in experiment [6] was “inactive” throughout. Besides, the Potency entry in experiment [7], in [8], in experiment [9], in experiment [10], in experiment [11] and in [13] was “inactive” each time.

In the case of `NC(=O)c1cccnc1`, the Potency entry in experiment [1], in experiment [2], in [3], in [4], in [5] and in [6] was “inactive” in each case. Besides, the Potency entry in experiment [7], in [8], in [9], in experiment [14], in experiment [10] and in experiment [11] was “inactive” each time.

In the case of `CN1CCC[C@H]1c1cccnc1`, the Potency entry in [1], in [2], in [3], in experiment [4], in [5] and in experiment [6] was “inactive” in each case. In addition, the Potency result in experiment [7], in [8], in [9], in experiment [14], in [10] and in experiment [11] was “inactive” each time.

Take `CN(C)C(=O)Nc1ccc(Cl)c(Cl)c1`: the Potency result in experiment [1], in experiment [2], in experiment [3], in experiment [4], in [5] and in experiment [6] was “inactive” in each case. Further, the Potency result in experiment [7], in experiment [8], in experiment [9], in experiment [10], in [11] and in experiment [12] was “inactive” in each case. The Potency result in experiment [13] is “inactive”.

As to `Cc1c(C(=O)O)c(O)cc2c1C(=O)c1c(O)c([C@@H]3O[C@H](CO)[C@@H](O)[C@H](O)[C@H]3O)c(O)c(O)c1C2=O`, the Potency entry in experiment [1], in [2], in experiment [3], in [4], in experiment [5] and in [6] was “inactive” in each case. For the same compound, the Potency result in experiment [7], in experiment [8], in [9], in experiment [10], in experiment [12] and in experiment [13] was “inactive” in each case. In experiment [11], the Potency is 33.5 µM (active) and 48.6 µM (active).

For `O=c1[nH]cc(F)c(=O)[nH]1`, the Potency result in experiment [1], in experiment [2], in [3], in [4], in [5] and in [6] was “inactive” in each case. For the same compound, the Potency entry in experiment [8], in experiment [9], in experiment [11] and in experiment [16] was “inactive” each time. For the same compound, the Potency in [7] is 4.49 µM (active) and inactive; in experiment [10], 45.3 µM (active) and inactive. Moreover, the outcome in experiment [15] was inactive.

Take `O=S1(=O)OC(c2ccc(O)cc2)(c2ccc(O)cc2)c2ccccc21`: the Potency entry in experiment [1], in experiment [2], in experiment [3], in experiment [4], in experiment [5] and in [6] was “inactive” each time. Moreover, the Potency entry in [7], in experiment [8], in experiment [9], in experiment [10], in experiment [11] and in experiment [12] was “inactive” throughout. Moreover, in [13], the Potency entry was “inactive”.

Values taken from PubChem BioAssay (Tox21).
